Tb PYK inh: inhibitors of Trypanosoma brucei pyruvate kinase; TbPYK enzyme, Kinase-Glo Plus ATP luminescence, 45 min; Q57TT1; Potency, µM (doses to about 76.8 µM), for inactives: at the highest dose activity, negative = inhibition, hits mostly inhibitors; 410,000 tested, 0.12% active; further: potency means the concentration at half of the fitted maximal effect; on the % scale 0 is the no-effect control and ±100 the full control effect; nearly all actives have a fitted effect of over 50% in size
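Glycolytic pyruvate kinase of T. brucei was incubated with substrate, test compound and 130 uM ADP for 45 minutes at room temperature. Luminescent Kinase-Glo Plus signal was measured after 10 minutes.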
Cycloheximide cs: counter-screen hit for Shiga toxin inhibitors, cycloheximide; cell reporter, cycloheximide protein synthesis inhibition counterscreen; AID 2314; 300,000 tested, 12% active; max response, %; in the data active means max response mostly above about 13%, no sharp cut-off; inactive means mostly below about 14%; further: read at 38.3 µM for the half of the compounds with a filed dose; 0% is about no effect
Shiga inhibitor: blocks Shiga toxin action in Vero cells | inhibition, % at 38.7 µM | Vero cells, Shiga toxin protein synthesis inhibition reporter | AID 2315 | 290,000 tested, 9.2% active; in the data active means inhibition mostly above about 28%, no sharp cut-off; inactive means mostly below about 43%; further: 0% is about no effect
Sm TGR inh: inhibitors of Schistosoma mansoni thioredoxin glutathione reductase. 360,000 tested, 3% active. Potency, µM (top dose mostly 114 µM), without a hit: at the top dose activity change, negative = inhibition, actives largely listed as inhibitors. AID 485364. purified TGR, DTNB reduction, TNB absorbance 405 nm; further: potency means the concentration at half of the fitted maximal effect; on the % scale 0 is the no-effect control and ±100 the full control effect; nearly all actives have a fitted effect of over 60% in size
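TGR 20 nM + NADPH 100 uM (dispensed conc.), cpd preinc 15 min RT; start with NADPH (500 uM addition) then DTNB (15 mM addition). Kinetic TNB absorbance, 405 nm filter. Four-parameter Hill fit across titration.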
FBPA Giardia inh: Giardia lamblia aldolase inhibition. A8B2U2. purified Giardia FBPA. Potency, µM (titrated, usually from 59.6 µM), for the others: at the top dose activity, negative = inhibition, actives largely listed as inhibitors. 290,000 tested, 0.71% active. AID 2451; further: potency means the concentration at half of the fitted maximal effect; on the % scale 0 is the no-effect control and ±100 the full control effect; nearly all actives have a fitted effect of over 55% in size
Target sequence (A8B2U2 whole entry, looked up): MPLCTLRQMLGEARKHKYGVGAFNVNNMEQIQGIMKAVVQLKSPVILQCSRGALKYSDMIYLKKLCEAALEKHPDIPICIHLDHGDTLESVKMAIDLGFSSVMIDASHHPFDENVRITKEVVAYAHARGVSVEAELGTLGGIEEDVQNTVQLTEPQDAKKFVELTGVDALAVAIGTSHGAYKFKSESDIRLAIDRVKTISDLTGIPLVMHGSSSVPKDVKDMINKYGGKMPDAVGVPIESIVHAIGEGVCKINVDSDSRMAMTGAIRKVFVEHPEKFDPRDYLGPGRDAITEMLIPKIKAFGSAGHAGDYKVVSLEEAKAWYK
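Giardia FBPA (40 nM reagent) was preincubated 10 min at RT with compound (up to 57.5 uM final), then substrate plus GAPDH/TPI/NAD/arsenate coupling system with diaphorase/resazurin was added; resorufin fluorescence (525/598 nm) was read after 20 min.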
LmPK inhibitor: blocks Leishmania mexicana pyruvate kinase activity; 290,000 tested, 0.37% active; Q27686; Potency, µM (top dose mostly 57.5 µM), inactives show at the top dose activity change, negative = inhibition, most hits filed as inhibitors; purified LmPK, Kinase-Glo ATP luminescence, 1 h; further: potency means the concentration at half of the fitted maximal effect; on the % scale 0 is the no-effect control and ±100 the full control effect
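ATP generated from ADP (0.1 mM) and PEP (0.5 mM) by 0.1 nM LmPK over 1 h at room temperature (pH 7.2 imidazole buffer) was detected by coupled luciferase luminescence. Values were normalized to uninhibited and no-enzyme wells.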
Starred values were filed as active, the others as inactive; ? = inconclusive; . = no result shown. Shown is part of a subset that was picked to be rich in hits. Unless noted, the call rests on the fitted dose curve; in most records, active means well fitted curve in the direction sought with a large enough effect; inconclusive means small, poorly fitted or top-dose-only effect, or another doubt; inactive means no such curve, though single readings can be large; an effect the other way counts as inactive or inconclusive.

SMILES | Tb PYK inh | Cycloheximide cs | Shiga inhibitor | Sm TGR inh | FBPA Giardia inh | LmPK inhibitor
COc1ccc(C(C)=O)cc1COC(=O)CNC(=O)c1cc(C)cc(C)c1 | 4.6% | 0.2 | 16.8 | 31.6µM* | 4.7% | 5.0%
Fc1ccc(Nc2ccc(-c3ccc(F)cc3)nn2)cc1 | -3.4% | 50.5* | 62.9* | 15.2% | 1.3% | 4.4%
CS(=O)(=O)c1cnc2c(S(=O)(=O)c3ccccc3)cnn2c1N | -0.7% | -6.1 | 15.3 | -0.4% | -1.1% | -0.3%
CC(=O)NC(=S)Nc1ccc(NC(=O)c2cccnc2Cl)cc1 | -2.7% | 25.2* | 46.5 | -25.1% | -13.3% | 0.1%
COc1ccc(C(C)=O)cc1COC(=O)CCNS(=O)(=O)c1ccc(C)cc1 | -1.3% | . | . | 5.62µM* | . | .
Oc1cccc(NC(=S)Nc2ccc(SC(F)F)cc2)c1 | -1.8% | 21.3* | 20.2 | ? | -5.2% | -0.1%
Cc1ccc(-c2cc(NC(=O)c3ccccc3[N+](=O)[O-])n[nH]2)cc1 | -3.0% | 13.2* | 68.0* | 4.7% | 4.6% | 0.0%
Cc1nc(S/C(=C\c2ccc(-c3ccc(C(=O)O)c(Cl)c3)o2)C(=O)O)n[nH]1 | ? | -2.7 | 2.6 | 35.5µM* | -26.7% | -1.4%
CC1(C)CC(CCNS(=O)(=O)c2ccccc2)(c2ccccc2)CCO1 (stereo not drawn) | 1.2% | -2.2 | -13.3 | -16.1% | 0.4% | -1.5%
CCCn1c(C)nc2c(NCCCCN3CCCC3)nc(C)nc21 | . | . | . | . | -1.5% | .
CNc1ccccc1C(=O)OCC(=O)c1ccc(F)cc1 | 6.4% | 80.1* | 121.6* | -6.9% | -13.5% | 9.4%
O=C(NNC(=S)NC(=O)c1cccnc1)c1ccccc1 | -13.6% | 12.5 | 23.1 | 2.2% | -19.4% | -5.7%
Cc1ccc(NC(=S)Nc2nc(CC(=O)Nc3ccccc3)cs2)cc1 | -3.6% | 13.7* | 15.2 | 2.9% | -16.5% | 0.9%
CCc1sc(-c2ccccc2)nc1C(=O)OC | -7.7% | 10.4 | 11.6 | 20.0% | 0.1% | -6.5%
O=C(OCCN1CCCCC1)c1cccc(Cl)c1 | -3.1% | -0.2 | -16.9 | 2.9% | -24.1% | -3.0%
COc1ccc(OC)c(NC(=O)c2ccc(NC(C)=O)cc2)c1 | 3.2% | 8.7 | -9.5 | -26.8% | 1.4% | -0.1%
Cc1onc(-c2ccccc2)c1C(=O)N/N=C/C=C/c1ccccc1 | -8.6% | -1.7 | -12.8 | -9.4% | -11.5% | 6.6%
Cn1ncc(Br)c1C(=O)NC1CCCCCCC1 | 0.2% | 2.8 | 4.4 | -7.6% | 0.4% | -2.0%
CN(C)c1ccnc(Nc2ccccc2)c1C#N | -2.6% | -1.1 | -6.1 | -3.2% | -0.5% | -1.1%
CCOCCCN(Cc1ccco1)C(=O)c1cc2c(=O)[nH]c3ccc(C)cc3c2s1 | -6.2% | -3.2 | -3.7 | 39.8µM* | 1.0% | 13.7%
O=C(COC(=O)CCSc1ccc(Cl)cc1)NCc1ccco1 | -23.9% | 19.1* | 52.9 | ? | 0.1% | -0.6%
CC(=O)c1ccc(NC(=O)CC2Oc3ccc(C)cc3NC2=O)cc1 (stereo not drawn) | -2.3% | . | . | 1.1% | . | .
CCOc1cc(C(=O)Nc2ccc(C(=O)NCCN(CC)CC)cc2)ccc1OCC(=O)N1CCOCC1 | -4.3% | . | . | 35.5µM* | . | .
O=C(/C=C/c1ccco1)OCn1nnc2ccccc2c1=O | -1.6% | 1.0 | -3.0 | 22.4µM* | 1.6% | -0.2%
CNC(=O)c1cnc2sc(N3CCCCCC3)nn2c1=O | 2.3% | . | . | -9.3% | . | .
SMILES | Tb PYK inh | Cycloheximide cs | Shiga inhibitor | Sm TGR inh | FBPA Giardia inh | LmPK inhibitor
O=C(NCCN1CCOCC1)c1cc(-c2ccco2)on1 | 6.1% | 10.7 | 30.9* | -23.4% | 0.4% | -2.7%
COc1ccccc1NC(=O)O/N=C(\N)c1ccccc1 | -21.5% | 9.8 | 23.5 | -9.2% | -1.5% | 3.7%
CC(C)=CC(=O)OCC(=O)Nc1ccc(Cl)cn1 | -0.2% | 19.1* | 13.4 | 5.4% | 3.2% | -3.7%
C=CCNC(=O)COc1ccc(Br)cc1Cl | -1.9% | 33.5* | 56.2 | -4.7% | 4.2% | -6.0%
CCn1nnc(NC(=O)c2ccc(C(C)(C)C)cc2)n1 | 3.0% | 36.3* | 35.6 | 0.2% | 2.8% | -5.4%
c1ccc2sc(NC3=NCN(C4CCCCCC4)CN3)nc2c1 | 9.9% | -2.3 | -6.6 | 8.8% | -0.1% | 0.0%
Cc1nn(C)c(C(=O)Nc2c(C)nn(Cc3c(F)c(F)c(F)c(F)c3F)c2C)c1Br | 4.9% | 1.4 | -4.8 | 23.2% | . | -10.4%
COc1cccc(C2NC(=O)NC(O)(C(F)(F)F)C2C(=O)c2cccnc2)c1OC (stereo not drawn) | 6.9% | 8.2 | 29.5 | 22.4µM* | 1.1% | 0.4%
O=C(O)Cc1ccc(NC(=S)Nc2ccc(Br)cc2Cl)cc1 | 0.9% | -1.3 | -6.3 | 22.4µM* | -8.5% | 0.5%
O=C(NC1CCCCCC1)c1ccc(CS(=O)c2cccc(Cl)c2)o1 (stereo not drawn) | 1.7% | . | . | ? | . | .
O=C1C2CC=CCC2C(=O)N1Cc1nnc(-c2ccccc2Br)o1 (stereo not drawn) | -5.9% | 26.1* | 67.7* | -0.5% | 4.1% | -6.7%
C=CCOc1ccc(C(=O)Nc2ccccc2C(=O)NCc2cccnc2)cc1 | 2.2% | -2.1 | -7.4 | 39.8µM* | -7.3% | 0.0%
Cc1cc(OCC(F)(F)C(F)(F)C(F)(F)C(F)F)nc(N)n1 | -1.2% | 46.4* | 77.8* | 7.2% | . | -0.9%
O=C(c1ccco1)[C@@H]1[C@@H]2C(=O)N(c3ccc(F)cc3)C(=O)[C@@H]2C2c3ccccc3C=CN21 (stereo partly drawn) | . | 14.6 | 21.5 | 22.4µM* | ? | 5.4%
CC(=O)OCCNc1cc(SC(C)C)c2nonc2c1[N+](=O)[O-] | 7.3% | -7.8 | -7.0 | -23.5% | -20.3% | 9.5%
NS(=O)(=O)c1ccc2c(c1)C(=NO)c1cc(S(N)(=O)=O)ccc1-2 | -4.9% | -4.2 | . | 2.9% | -1.2% | 0.8%
C/C(CC(=O)Nc1c(C)cc(C)cc1C)=N\NC(=O)c1cnccn1 | -1.5% | 49.9* | 22.7 | -19.6% | -4.9% | -2.7%
COc1ccc(NC(=O)CCNC(=O)c2ccc([N+](=O)[O-])cc2)cc1S(=O)(=O)N1CCCCC1 | 2.3% | . | . | -34.6% | . | .
CC(Cc1cccs1)NC(=S)Nc1ccc(Cl)cc1 (stereo not drawn) | 3.9% | 20.6* | 45.2* | -12.5% | 1.3% | 3.5%
Cc1ccc(S(=O)(=O)N2CCN(Cc3cc(=O)n4ccccc4n3)CC2)c(C)c1 | -6.4% | . | . | -28.5% | . | .
CCCn1c(C)nc2c(NC3CCN(Cc4ccccc4)C3)nc(C)nc21 (stereo not drawn) | . | . | . | . | -0.7% | .
C=CCn1c2ccccc2c2nnc(SC(CC)C(=O)Nc3sc4c(c3C#N)CCCC4)nc21 (stereo not drawn) | 1.4% | 23.8* | 6.9 | 4.5% | 0.0% | 5.2%
CC1=NN(c2ccc(C)c(C)c2)C(=O)/C1=C\C=C\c1ccc([N+](=O)[O-])o1 | -12.2% | 43.6* | 88.0* | 0.0% | -12.5% | -11.8%
COC(=O)c1ccc(CNC(=O)c2ccc(NS(=O)(=O)c3ccc4[nH]c(=O)[nH]c4c3)cc2)cc1 | -0.3% | . | . | 4.2% | . | .

Screening data (PubChem)
